# Measured values from the supplement of paper PMC6522484.
# ± gives the standard deviation of the averaged measurements.
# Experiments:
# DLD1 [1] = assay: cell viability (CellTiter-Glo) relative to plate median (fraction of plate median); higher = more viable cells; details: 5 µM; treatment time 24 h; reporter: 7TFP
# Procedure, shortened: (§1)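 Luminescence, normalised well by well to the plate median, is tabulated as a mean of independent replicates. There were two replicates, run on colorectal cancer lines stably transduced with lentiviral TCF/Wnt firefly luciferase reporters and dosed with library compounds at a final 5 µM for 24 h. Readouts were firefly luciferase or CellTiterGlo on parallel plates.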
# HCT116 = assay: as above; details: 5 µM; treatment time 24 h; reporter: TCF4/Wnt
# Procedure, shortened: as §1
# SW480 [2] = assay: as above; details: 5 µM; treatment time 24 h; reporter: 7TFP
# Procedure, shortened: as §1
# DLD1 [3] = assay: TCF/Wnt firefly luciferase reporter signal relative to plate median (fraction of plate median); higher = higher Wnt reporter signal; details: 5 µM; treatment time 24 h; reporter: 7TFP
# Procedure, shortened: as §1
# SW480 [4] = assay: as above; details: 5 µM; treatment time 24 h; reporter: 7TFP
# Procedure, shortened: as §1
SMILES,cell viability (DLD1 [1]),cell viability (HCT116),cell viability (SW480 [2]),TCF/Wnt firefly luciferase reporter signal (DLD1 [3]),TCF/Wnt firefly luciferase reporter signal (SW480 [4])
C[n+]1cc2c3c(ccc2c2ccc4cc5c(cc4c21)OCO5)OCO3,1.02 ± 0.021,1.08 ± 0.12,0.99 ± 0.043,1 ± 0.081,0.981 ± 0.011
O=C1c2ccccc2C(=O)c2c(O)c(O)cc(O)c21,1.02 ± 0.052,0.96 ± 0.14,1.09 ± 0.092,1.17 ± 0.028,0.873 ± 0.044
CCCc1ncc(C[n+]2ccccc2C)c(N)n1,0.995 ± 0.05,0.935 ± 0.059,0.972 ± 0.0028,0.956 ± 0.057,0.987 ± 0.011
CC(=O)c1ccc[nH]1,0.992 ± 0.04,1.03 ± 0.048,1.025 ± 0.0071,0.87 ± 0.23,0.798 ± 0.14
O=C1c2ccccc2C(=O)c2c(Cl)cccc21 [Chloro-Anthraquinone],1.01 ± 0.027,0.993 ± 0.024,0.974 ± 0.017,1.03 ± 0.16,0.944 ± 0.14
COc1cc(O)cc(OC)c1OC,1.01 ± 0.019,1.01 ± 0.015,0.942 ± 0.074,0.941 ± 0.021,0.978 ± 0.0028
CC(NCCC(c1ccccc1)c1ccccc1)c1ccccc1 (stereo not given),0.982 ± 0.04,1.02 ± 0.021,1 ± 0.051,0.9435 ± 0.0035,0.92 ± 0.015
CC(C)(C)NC[C@H](O)COc1cccc2c1CCCC2=O,0.99 ± 0.043,1.03 ± 0.075,0.9555 ± 0.0035,0.886 ± 0.0085,0.981 ± 0.084
NCCCCC(=O)O,0.9365 ± 0.0021,0.981 ± 0.098,1.03 ± 0.021,1.06 ± 0.19,0.9645 ± 0.00071
Cc1c(OCC(F)(F)F)ccnc1C[S+]([O-])c1nc2ccccc2[nH]1 (stereo not given),1.07 ± 0.14,1.02 ± 0.061,0.932 ± 0.0014,1.09 ± 0.021,0.959 ± 0.011
Oc1c(Cl)cc(Cl)cc1Sc1cc(Cl)cc(Cl)c1O,1.03 ± 0.058,1.01 ± 0.022,0.99 ± 0.043,0.979 ± 0.059,0.959 ± 0.048
CC(=O)CC(c1ccccc1)c1c(O)c2ccccc2oc1=O (stereo not given),1.02 ± 0.056,1.14 ± 0.078,0.989 ± 0.073,0.935 ± 0.062,1.12 ± 0.028
Cc1cc(C(C)(C)C)c(O)c(C(C)(C)C)c1,0.926 ± 0.054,0.925 ± 0.057,1.004 ± 0.0092,1.04 ± 0.09,0.969 ± 0.011
CN(C)CCOC(=O)C(c1ccccc1)C1(O)CCCC1 (stereo not given),0.986 ± 0.0014,1.07 ± 0.099,1 ± 0.013,1.12 ± 0.12,1.05 ± 0.12
COc1ccc(-c2coc3cc(O)ccc3c2=O)c(O)c1O,1.02 ± 0.035,0.993 ± 0.038,1.03 ± 0.014,1 ± 0.079,1.09 ± 0.028
